The panel holds about 83,000 compounds, 20% with a hit somewhere; the sample as a whole holds those more often.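 48-hour exposure, single concentration, 96-well plates; percent growth endpoint where 0 means no net growth. Active: below 10.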 Values without a mark were called inactive. The source made the active and inactive calls.
The molecules below were run on NCI-H322M lung (assay: NCI-60 one-dose screen, 48 h (100 = growth as untreated, 0 = no growth, -100 = all killed)). Details: 10 µM unless noted.
Method: Growth inhibition of the NCI-H322M human Non-Small Cell Lung tumor cell line is measured as a screen for anti-cancer activity. Cells are grown in 96 well plates and exposed to the test compound for 48 hours. Compounds are tested at a single concentration, which is 10^-5 M for most compounds. The reported endpoint is percent growth (GI% or GIPRCNT), where numbers from 0 - 100% represent growth inhibition, and numbers from -100% - 0 represent cell death. For example, a value of 40 represents 60% growth inhibition. A value of 0 means no net growth occurred over the course of the experiment. A value of -40 indicates 40% of cells at the beginning of the experiment died by the end of the experiment. A value of -100 means all cells are dead at the end of the experiment.
NCI-60 Human Tumor Cell Lines Screen was performed using the standard one-dose NCI protocol, which is described in more detail at https://dtp.cancer.gov/discovery_development/nci-60/default.htm.
Compounds with GIPRCNT values below 10 were considered active. Activity score was based on GIPRCNT using the following formula: […]
Score is 0 for GIPRCNT values of 100 or above, 50 for GIPRCNT values of 0, and 100 for GIPRCNT values of -100.

SMILES | growth
O=C(NNc1nc2cc(F)ccc2n2c(CN3CCOCC3)ccc12)c1ccccc1 | 25.1%
CCn1cc(C(=O)O)c(=O)c2cc(F)c(N3CCN(CC(=O)Nc4ccccc4)C(C)C3)c(F)c21 (stereo not given) | 85.7%
O=S(=O)(NCCNc1nccc(-c2c(-c3ccc(F)c(O)c3)nc3sccn23)n1)c1ccc(Cl)cc1 | 55.8%
COc1cc2ncnc(Nc3ccc(F)c(Cl)c3)c2cc1OCC(=O)N1CCOCC1 | 24.7%
C#Cc1cccc(NC(=O)C2CCCCN2C(=O)CCl)c1 (stereo not given) | 65.1% [8.25 µM]
COc1cc(C[C@H]2COc3cc(O)cc(O)c3C2=O)ccc1O | 69.7%
CC12OC(CC(O)C1O)n1c3ccccc3c3c4c(c5c6ccccc6n2c5c31)C(=O)N(CCN1CCCC1)C4=O (stereo not given) | 28.5%
CCn1cc(C(=O)N/N=C/c2ccccc2)c(=O)c2cc(F)c(N3CCNC(C)C3)c(F)c21 (stereo not given) | 52.4%
N=C(N)c1ccc(-c2ccc(-c3cc(Cl)cc(Cl)c3)s2)s1 | -44.7% (active)
COc1ccc(-c2nc(SCC(=O)Nc3nc4ccc(C)cc4s3)[nH]c(=O)c2C#N)cc1OC | 101%
Cc1ccc(S(=O)(=O)c2nc(-c3ccccc3)oc2SCC(N)=O)cc1 | 104%
COc1cc(/C=C/C(=O)c2cc(OC)c(OC)c(OC)c2)ccc1Oc1nc2c(c(=O)n(C)c(=O)n2C)n1C | 0% (active)
CC1(C)CC[C@]2(CO)CC[C@]3(C)[C@](O)([C@H](O)C[C@@H]4[C@@]5(C)CCCNC(C)(C)[C@@H]5CC[C@]43C)[C@@H]2C1 | 103%
O=S(O)c1cc(Cl)cc(Cl)c1OCc1ccccc1 | 95.9%
N#CSc1c[nH]c2ccc(/C=C/C(=O)/C=C(O)/C=C/c3ccc4[nH]cc(SC#N)c4c3)cc12 | 96.9%
Nc1[nH]nc2nc(-c3ccccc3)n3c4ccccc4nc3c12 | 93%
CC(=O)Nc1sc2c(c1-c1nc3ccccc3s1)CNC2 | 14.5%
Cn1c(=O)c2[nH]c(SC/C(=N/O)c3ccc(Br)cc3)nc2n(C)c1=O | 34.8%
Oc1c(CN2CCC(N3CCOCC3)CC2)cc(Cc2cc(CN3CCC(N4CCOCC4)CC3)c(O)c3ncccc23)c2cccnc12 | 37.6%
O=c1oc2c(cnc3ccccc32)cc1-c1cccc(Cl)c1 | 104%

SMILES | growth
COc1ccc(Nc2ncc(I)c(NCCCNC(=O)C3CCC3)n2)cc1 | 6.78% (active)
CCOC(=O)c1[nH]cc2c1CCc1sc(Nc3ccccn3)nc1-2 | 96%
c1ccc(-c2c(-c3ccccc3)[n+](Cc3ccc4ccccc4c3)cn2Cc2ccc3ccccc3c2)cc1 | -20.8% (active)
C/C=C1/CN(CCCCC)CC[C@H]1C(=O)c1cc2ccccc2[nH]1 | 86.6%
COc1ccc(-c2cn(Cc3cc4ccccc4s3)nn2)cc1OCCN1CCCCC1 | 94.2%
c1cc(OCCCCCOc2cccc(-c3nc4ccccc4[nH]3)c2)cc(-c2nc3ccccc3[nH]2)c1 | 23.1%
COc1ccc(Nc2ncc(C#N)c(NCCCNC(=O)C3CCC3)n2)cc1 | 80.8%
CCOC(=O)c1cn2ncnc(Oc3ccc(NC(=O)NC4CC4)c(Cl)c3)c2c1C | 101%
Nc1ncccc1O | 98.8%
CCOC(=O)C1=C(c2ccccc2)N=C2N(c3ccccc3)N=C(C(C)=O)N2C1c1ccc(F)cc1 (stereo not given) | 99.2%
O=C1/C(=C/c2ccccn2)SC(=S)N1N1CCOCC1 | 97.5%
Clc1ccc(Nc2ncc(Cc3cccc(Cl)c3Cl)s2)cc1 | 110%
CC(C)(C)OC(=O)CN1CCc2c(sc3ncnc(N4CCN(c5ccc(F)cc5)CC4)c23)C1 | 83.6%
CNC(=O)c1cc(Oc2ccc3c(c2)sc2nc(-c4cc(C(F)(F)F)cc(C(F)(F)F)c4)cn23)ccn1 | 89.8%
O=C(NCCN1CCOCC1)OCc1ccc2c(Cl)cc(Cl)c(O)c2n1 | 66.9%
COc1ccc(C/C(C)=C(\c2ccc(O)cc2)c2ccc(OCCN3CCCCC3)cc2)cc1 | 93.8%
C=C(c1ccc(C(=O)O)c(F)c1)c1cc2c(cc1C)C(C)(C)CCC2(C)C | 101%
NS(=O)(=O)c1ccc(C(=O)NN2C(=O)c3ccccc3C2=O)cc1 | 110%
O=C(/C=C/c1ccco1)Nc1ncc(Cc2cc(Cl)ccc2Cl)s1 | 43.7%
O=C(c1cccc(N2CCOCC2)n1)c1c[nH]c2ccccc12 | 97%

Source: PubChem BioAssay (NCI)
